# USP10 inh – inhibitors of human USP10 deubiquitinase; 47,000 tested, 1.1% active; Ubiquitin carboxyl-terminal hydrolase 10 (Homo sapiens), Q14694; inhibition, % at 20 µM; purified USP10, Ub-rhodamine fluorescence, 60 min
# USP8 inh – inhibitors of human USP8 deubiquitinase; Ubiquitin carboxyl-terminal hydrolase 8 (Homo sapiens), P40818; purified USP8, Ub-rhodamine cleavage fluorescence, 30 min; inhibition, % at 20 µM; 47,000 tested, 4.2% active; AID 1645853, 2021
# USP7 block – inhibitors of human USP7 deubiquitinase | inhibition, % at 20 µM | Ubiquitin carboxyl-terminal hydrolase 7 (Homo sapiens), Q93009 | 47,000 tested, 0.3% active | purified USP7, Ub-rhodamine cleavage fluorescence | AID 1645854, 2021
# USP17 inh – inhibitors of human USP17 deubiquitinase; inhibition, % at 50 µM; purified USP17, Ub-rhodamine cleavage fluorescence, 3 h; AID 1645855, 2021; 47,000 tested, 6.5% active
# UCHL1 inh – inhibitors of human UCHL1 deubiquitinase; purified UCHL1, Ub-rhodamine cleavage fluorescence; Ubiquitin carboxyl-terminal hydrolase isozyme L1 (Homo sapiens), P09936; 47,000 tested, 0.2% active; inhibition, % at 20 µM
# USP30 inh – inhibitors of human USP30 deubiquitinase; 47,000 tested, 5.3% active; purified USP30, Ub-rhodamine cleavage fluorescence; Ubiquitin carboxyl-terminal hydrolase 30 (Homo sapiens), Q70CQ3; inhibition, % at 25 µM
# Target sequence (Q70CQ3 whole entry, looked up): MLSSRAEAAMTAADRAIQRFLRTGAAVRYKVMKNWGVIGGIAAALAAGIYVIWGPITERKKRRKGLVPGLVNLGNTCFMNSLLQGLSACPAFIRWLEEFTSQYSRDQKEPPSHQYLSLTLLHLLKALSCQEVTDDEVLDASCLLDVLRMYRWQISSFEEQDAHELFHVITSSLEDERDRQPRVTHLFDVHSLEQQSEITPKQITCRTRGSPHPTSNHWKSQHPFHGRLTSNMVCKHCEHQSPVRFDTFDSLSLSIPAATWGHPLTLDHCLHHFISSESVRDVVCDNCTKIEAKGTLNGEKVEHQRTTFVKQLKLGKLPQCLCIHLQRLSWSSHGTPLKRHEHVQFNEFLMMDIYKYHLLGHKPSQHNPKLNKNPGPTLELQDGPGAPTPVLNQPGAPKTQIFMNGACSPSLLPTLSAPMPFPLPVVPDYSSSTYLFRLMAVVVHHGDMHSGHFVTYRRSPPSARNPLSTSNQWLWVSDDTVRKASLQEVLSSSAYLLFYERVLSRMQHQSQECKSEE
# Numbers without * were called inactive; / = not tested or not shown. Only some compounds are listed: those with a hit (about 12% of all), similar ones and a draw of the others. Rule as the data show it: active = inhibition above about 30%; inactive = the rest.
SMILES,USP10 inh,USP8 inh,USP7 block,USP17 inh,UCHL1 inh,USP30 inh
CC(C)CNC(=O)C1CCN(S(=O)(=O)c2ccc3c(c2)OCCCO3)CC1,0,12,2,19,2,20
CCCCCCC(C)/C=C(C)/C=C/C(=O)N[C@H]1CC2(O[C@H]1O)[C@@H]1O[C@@H]1C(=O)[C@@H]1O[C@@H]12 (some centres undefined),-5,-9,13,30*,4,42*
COc1ccc(CNC(=O)c2ccc(-c3nc4cccnc4n(C)c3=O)cc2)cc1OC,-7,-12,1,-9,-2,-22
Cc1nnc(SCC(=O)Nc2ccccc2Cl)n1Cc1ccccc1,0,-4,-5,-5,0,15
Cc1cccc(NC(=O)C2CC(=O)NC(N3CCN(c4ccccc4)CC3)=N2)c1 (centres undefined),3,34*,-3,11,2,10
O=S(=O)(Nc1ccc(N2CCCCC2)cc1)c1cccc(F)c1,1,6,-5,-12,-1,-28
Cc1ccc(CNC(=O)CCc2c(C)nc3c(c(C)nn3-c3ccc(C)cc3)c2C)cc1,1,34*,5,21,6,24
O=C(c1ccc(F)cc1)N1CCc2cc(-c3csc(Nc4ccccc4)n3)ccc21,-2,-88,3,-23,1,-135
COc1ccc(CNc2nn3c(-c4ccncc4)cnc3s2)cc1,12,11,6,34*,5,86*
O=C(Nc1cccnc1)C1c2ccccc2C(=O)N(c2ccccc2)C12CCCCC2 (centres undefined),31*,49*,10,12,0,16
O=C(Cn1c(=O)n(CCC(=O)N2CCc3ccccc3C2)c(=O)c2ccccc21)NCc1ccccc1Cl,23,90*,-6,77*,7,53*
Cc1nc2c(NC(=O)NCc3ccc(F)cc3)cccn2n1,9,1,-10,-4,-5,-1
Cc1ccc(N2CC(c3nnc(NC(=O)c4ccco4)s3)CC2=O)cc1 (centres undefined),3,-32,6,-6,0,-26
CC(C)C(=O)Nc1nc2ccc(CCC(=O)NCc3ccc4c(c3)OCO4)cc2s1,-1,20,-6,24,4,38*
O=C(Nc1ccc(-n2ccc(C(F)(F)F)n2)cc1)Nc1ccc2c(c1)CCO2,26,9,3,12,2,32*
Cc1cc(-c2cnc(CC3CCN(C(=O)C(C)(C)C)CC3)cn2)n[nH]1,-2,-4,-3,-29,0,/
O=C(Nc1ccccc1)C(C(=O)Nc1ccccc1)c1ccccc1,-2,-7,9,-1,7,31*
O=C(NC(Cc1ccccc1)c1nc2ccccc2[nH]1)c1ccccc1-c1ccccc1 (centres undefined),-3,54*,1,40*,0,-51
CCCCNc1nc2c(-c3ccccc3)nnn2c2ccccc12,1,2,4,68*,-1,9
O=C(NCCc1cccc(Cl)c1)c1ccc(-c2ccccc2)cc1,7,12,11,1,3,28
O=C(Nc1nc2ccccc2s1)c1ccc2c(c1)C(=O)N(Cc1cccnc1)C2=O,7,5,4,58*,3,24
COc1ccc(-c2nc3n(n2)C(c2cccc(O)c2)C2=C(CCCC2=O)N3)cc1 (centres undefined),1,-55,1,51*,-3,13
O=C(N[C@H]1C[C@@H]2C[C@H]1N(C(=O)c1ccccc1Cl)C2)c1cccnc1,0,-58,0,-1,0,-7
O=[N+]([O-])c1ccc(-n2ncc(-c3nnc(-c4ccco4)o3)c2C(F)(F)F)cc1,9,-42,0,-6,8,-34
O=C(CSc1nc2ccncc2[nH]1)Nc1ccc(Br)cc1F,9,35*,0,61*,0,19
SMILES,USP10 inh,USP8 inh,USP7 block,USP17 inh,UCHL1 inh,USP30 inh
COc1ccc(NC(=O)C2CCCN(c3cc(=O)n(C)c(=O)n3C)C2)cc1 (centres undefined),-2,16,6,-10,1,21
O=C(COC(=O)C(Cc1c[nH]c2ccccc12)NC(=O)c1ccccc1Cl)Nc1ccc([N+](=O)[O-])cc1C(F)(F)F (centres undefined),32*,57*,12,-1,1,-2
CCOC(=O)C(C)Sc1nc(=O)n2cccc(C)c2n1 (centres undefined),0,29,3,22,1,30*
CCn1c(=O)c(C(=O)NCc2cccnc2)c(O)c2ccccc21,1,3,/,23,2,19
Cc1nnc(-c2cn(CC(=O)NC3CCCCCC3)c3ccccc23)o1,-3,-4,2,-8,-1,-4
O=C(NCCN1CCOCC1)C1CCN(S(=O)(=O)c2ccc(Cl)cc2)CC1,-2,23,4,14,0,35*
CCc1noc(-c2ccc(OCC(=O)Nc3cc(C)cc(C)c3)cc2)n1,4,0,3,25,4,44*
Cc1ccccc1-c1noc(Cn2c(=O)[nH]c3cc4c(cc3c2=O)OCO4)n1,-5,-8,-1,-9,-4,-51
Cn1cc(S(=O)(=O)N2CCCC2)cc1C(=O)NCc1ccc2c(c1)OCO2,1,2,1,4,0,12
Cc1cc(CN2CCOCC2)c(NC(=O)c2ccco2)s1,-3,-7,-2,-11,-2,/
Clc1ccc(-c2cc3c(N4CCN(C5CCCCC5)CC4)nccn3n2)cc1,-15,-2,-4,-12,-3,-51
N#Cc1c(-c2ccccc2)ccn(Cc2cccc(C(F)(F)F)c2)c1=O,13,17,8,53*,1,44*
CN1CCc2c(sc3c2c(NCc2cccnc2)nc2nnnn23)C1,-3,39*,-13,-8,-23,-198
Cc1ccc(C(CNC(=O)COc2ccccc2)N2CCCC2)o1 (centres undefined),-4,11,-5,-1,-4,-20
O=C(NCc1noc(Cc2ccccc2)n1)c1cccc(F)c1,-1,7,3,9,4,3
O=C(OCC(=O)c1cccs1)c1ccc(Cl)cc1,3,0,-10,1,0,7
CN(C(=O)CSc1nnc(-c2cccnc2)o1)c1ccc(F)cc1,-1,18,7,8,1,27
COc1cccc(CNC(=O)c2nc3c(s2)CCN(C(=O)c2cccnc2)CC3)c1,0,-5,0,3,0,17
O=C(CCn1c(=O)c2sccc2n(CC(=O)OCc2ccccc2)c1=O)NCc1ccc2c(c1)OCO2,36*,61*,16,30,5,52*
O=C(NCc1ccc(F)cc1)C1CCN(C(=O)c2cc(-c3cccnc3)n[nH]2)CC1,0,-1,2,-5,-3,0
